IL1B secr inh = blocks inflammasome-driven IL-1 beta release; THP-1 LPS/ATP IL-1B secretion, AlphaLISA, 16 h; hits give low values; 360,000 compounds, 4.7% hits; activity change, % at 57.5 µM; in the data active = activity change below about -50%; inconclusive = mostly about -30% to -49%
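Secreted IL-1B measured by AlphaLISA bead assay after 16 h compound exposure of THP-1 cells; compounds (final up to 57.5 uM) added 1 h before LPS (250 ng/mL) and ATP (1.25 mM) stimulation; lower signal means less secretion.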
MCF10A rerep = DNA re-replication induction in MCF 10a cells; MCF 10A DNA re-replication, Hoechst nuclear intensity, 48 h; Potency, µM (top dose mostly 46.1 µM), usual class: activators; 350,000 compounds, 2.9% hits; note: nearly all actives have a fitted effect of over 50% in size
VP16 counter = Gal4-VP16 reporter inhibition counter-screen; Potency, µM (top dose mostly 53.6 µM), hits mostly inhibitors; Drosophila S2 Gal4-VP16 UAS-luciferase, luminescence, 20 h; AID 2546; 310,000 compounds, 3.5% hits;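 note: Gal4-VP16 expression switched on by copper sulfate through the metallothionein promoter; nearly all actives have a fitted effect of over 50% in size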
RORgamma inh = inhibitors of mouse ROR gamma transcriptional activity. P51450. Drosophila S2 Gal4-RORgamma UAS-luciferase reporter, 20 h. Potency, µM (highest dose often 53.6 µM), most hits filed as inhibitors. 310,000 compounds, 5.4% hits; note: nearly all actives have a fitted effect of over 60% in size
Target sequence (P51450 whole entry, looked up, the tested form may be a part): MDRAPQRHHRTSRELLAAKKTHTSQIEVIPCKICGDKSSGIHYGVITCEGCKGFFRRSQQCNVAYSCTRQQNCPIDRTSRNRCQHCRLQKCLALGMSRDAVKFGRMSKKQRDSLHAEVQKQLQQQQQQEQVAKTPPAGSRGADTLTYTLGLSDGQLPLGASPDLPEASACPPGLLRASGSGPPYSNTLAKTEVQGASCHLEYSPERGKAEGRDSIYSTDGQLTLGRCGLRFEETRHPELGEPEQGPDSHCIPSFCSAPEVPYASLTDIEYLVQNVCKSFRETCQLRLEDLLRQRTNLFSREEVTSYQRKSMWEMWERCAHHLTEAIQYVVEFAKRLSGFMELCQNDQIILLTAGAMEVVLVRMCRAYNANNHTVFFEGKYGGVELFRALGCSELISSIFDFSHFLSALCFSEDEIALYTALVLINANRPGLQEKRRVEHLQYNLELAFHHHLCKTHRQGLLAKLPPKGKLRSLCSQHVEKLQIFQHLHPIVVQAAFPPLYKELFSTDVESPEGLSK
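Luminescence from a UAS-regulated Photinus luciferase reporter in stably transfected Drosophila Schneider cells is measured; decreased signal marks ROR gamma inhibition. Fusion expression is induced by 700 uM copper sulfate for 20 hr.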
SW480 rereplic = induces DNA re-replication in SW480 colon adenocarcinoma cells; Potency, µM (doses to about 46.1 µM), most hits filed as activators; 340,000 compounds, 1.8% hits; SW480 DNA re-replication, Hoechst DNA content imaging, 48 h; note: nearly all actives have a fitted effect of over 55% in size
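DNA re-replication was detected as more nuclei of elevated Hoechst intensity after 48 hr exposure to compound (23 nL pinned per well of 250 cells).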
Large screens that a line does not name were inactive. An excerpt weighted towards active compounds, which were near 11% of everything screened. Unless noted, calls come from the whole dose curve; as a rule, active = well fitted curve in the direction sought with a large enough effect; inconclusive = small, poorly fitted or top-dose-only effect, or another doubt; inactive = no such curve, though single readings can be large; an effect the other way counts as inactive or inconclusive.

CC(Oc1ccc(Cl)cc1Cl)c1nc(-c2ccc(NC(=O)c3ccncc3)cc2)no1 (stereo not given)	MCF10A rerep 23µM, VP16 counter 13µM, RORgamma inh inconclusive, SW480 rereplic inconclusive
O=C(COC(=O)c1ccc[nH]c1=O)Nc1cc(S(=O)(=O)N2CCCCCC2)ccc1Cl	none (no result: VP16 counter, RORgamma inh)
O=c1cc(NS(=O)(=O)c2ccccc2)nc(SCc2c(Cl)cccc2Cl)[nH]1	none
COc1ccc(/C=N/N(Cc2ccccc2)c2ccccc2)cc1O	IL1B secr inh -86, MCF10A rerep inconclusive
COc1ccc(O[C@H]2C=C[C@@H](c3ccccc3)O[C@H]2CO/N=C2/[C@H]3O[C@@H]3[C@@H](O)[C@H]3[C@H]2CCn2c(=O)n(-c4ccccc4)c(=O)n23)cc1	none (no result: IL1B secr inh, MCF10A rerep, SW480 rereplic)
O=C(Nc1nccs1)c1ccc(Cl)c(S(=O)(=O)N2CCCCC2)c1	MCF10A rerep inconclusive, VP16 counter inconclusive, RORgamma inh 10µM
Cc1ccccc1-c1nc(Nc2ccncc2)c2ccccc2n1	RORgamma inh 7.1µM (no result: IL1B secr inh, MCF10A rerep, SW480 rereplic)
COc1ccc(CN2C(=O)CSCC2(C)C(=O)Nc2c(C)cccc2C)cc1 (stereo not given)	none (no result: MCF10A rerep, VP16 counter, RORgamma inh, SW480 rereplic)
Cc1cc(C2=NNC(=NC3CC3)SC2)c(C)n1-c1ccccc1	VP16 counter 6.31µM, RORgamma inh 2.51µM, SW480 rereplic inconclusive
Cc1ccc(C23CC4CC(CC(C(=O)N5CCN(C)CC5)(C4)C2)C3)cc1	MCF10A rerep inconclusive
COc1ccc(CNCCc2ccccc2)cc1OCC(N)=O	none
COc1ccc(CNCCc2ccc(Cl)cc2)cc1OCc1ccccc1	IL1B secr inh -96, RORgamma inh inconclusive, SW480 rereplic inconclusive
Cc1cccc(-c2n[nH]c(=S)n2Cc2ccccc2)c1	VP16 counter 0.562µM, RORgamma inh 0.794µM
O=C(CN1CCN(C(=O)C2CCCO2)CC1)Nc1cc(C(F)(F)F)ccc1Cl (stereo not given)	none (no result: VP16 counter, RORgamma inh)
CCCC(=O)NC(c1ccccc1Cl)c1ccc2cccnc2c1O (stereo not given)	MCF10A rerep inconclusive, VP16 counter 4.47µM, RORgamma inh 2.82µM, SW480 rereplic inconclusive
CCCCCCc1cc2cc(S(=O)(=O)c3ccc(F)c(Cl)c3)c(=O)oc2cc1O	IL1B secr inh -51, MCF10A rerep inconclusive, VP16 counter 4µM, RORgamma inh inconclusive, SW480 rereplic 2.6µM
CCCC1CC(CSC(=N)N)OC1=O (stereo not given)	none
C#CCCCO/N=C1/C[C@@H](O)[C@@H](O)[C@@H]2[C@@H]3C(=O)N(CC)C(=O)[C@H]3CC[C@H]12	none (no result: IL1B secr inh, MCF10A rerep, SW480 rereplic)
CNc1nc(Cl)nc2c1ncn2-c1ccccc1	none (no result: VP16 counter, RORgamma inh)
CC(=O)N=c1c(C#N)cc2c(=O)n3cccc(C)c3nc2n1Cc1ccco1	MCF10A rerep inconclusive, SW480 rereplic 0.58µM
O=[N+]([O-])c1ccc(NN=Cc2cccc(O)c2)nc1	MCF10A rerep 16µM, SW480 rereplic inconclusive (no result: VP16 counter, RORgamma inh)
Cc1cc(Br)ccc1NC(=S)N1CCOCC1	RORgamma inh 13µM
O=[N+]([O-])c1ccc(N/N=C\c2cccnc2)nc1	none
Cc1sc2ncnc(NCC(O)c3ccc([N+](=O)[O-])cc3)c2c1C (stereo not given)	IL1B secr inh -55, VP16 counter 5µM, RORgamma inh inconclusive
Cc1cc(OCc2cc(C(=O)N3CCC(Oc4cccnc4)CC3)no2)cc(C)c1Cl	IL1B secr inh -61.6, MCF10A rerep 20.6µM, VP16 counter inconclusive
CCn1c2c(c(=N)c3c1CCC3)CCCC2	none
Cc1ccc(F)cc1C(=O)N1CCCCC1c1cc(C(=O)Nc2ccc(F)c(Cl)c2)no1 (stereo not given)	none (no result: MCF10A rerep, VP16 counter, RORgamma inh, SW480 rereplic)
CC(=O)c1nn(-c2cccc(Br)c2)cc1C(=O)c1ccc(Cl)cc1	MCF10A rerep 4.6µM, SW480 rereplic inconclusive
COc1ccc(SCC(c2ccccc2)N2CCN(CC(C)C)CCC2=O)cc1 (stereo not given)	none (no result: IL1B secr inh, MCF10A rerep, SW480 rereplic)
Fc1ccc(CNC(=S)Nc2cccc(Cl)c2)cc1	IL1B secr inh -91, MCF10A rerep 16µM, VP16 counter 11µM, RORgamma inh 5.6µM
C#C[C@]1(O)CC[C@H]2[C@H]3CCc4cc(O)ccc4[C@@H]3CC[C@@]21C	none (no result: IL1B secr inh, MCF10A rerep, SW480 rereplic)
CC(C)(C)NC(=O)C(c1ccc(C(F)(F)F)cc1)n1c(=O)c(-c2ccco2)nc2ccccc21 (stereo not given)	none (no result: MCF10A rerep, VP16 counter, RORgamma inh, SW480 rereplic)
O=C(NNC1OC(CO)C(O)C(O)C1O)c1cccc(Br)c1 (stereo not given)	RORgamma inh 11µM
C/C(CCc1ccccc1)=N\NC(=S)NCCc1ccccc1	VP16 counter 6.31µM, RORgamma inh 5.01µM, SW480 rereplic inconclusive
